The results in this text go back to PubChem BioAssay AID1347426 (Functional Genomics Laboratory (NCATS/FGL), 2020).

About 1,400 (4.5%) of roughly 31,000 sequences were called active.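 How the source made its calls: active means median seed-adjusted z-score above 1 or below -1; inactive means the rest.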 Only a selection was taken, and actives are over-represented in it overall.

The nature of the test: Novel Modifiers of Survival Motor Neuron (SMN) Protein: Gene Identification via Genome-wide siRNA Screen. The conditions noted are these: HEK293T SMN2-luciferase reporter, siRNA knockdown, 72 h; actives lie on both sides. From the text:
Spinal muscular atrophy (SMA) is the most common neuromuscular autosomal recessive disorder and one of the leading genetic causes of infant death. SMA results from mutations inducing loss of function or deletion in the survival of motor neuron-1 gene (SMN1), leading to deficiency of the survival motor neuron (SMN) protein. Although a second nearly identical gene, SMN2, is retained in humans, its expression primarily produces an aberrantly spliced isoform that is largely unstable and quickly degraded. We performed a genome-wide RNAi screen using a cell-based reporter assay to identify genes and pathways that modulate SMN protein stability. The screen identified over 200 genes that led to the greatest increase or decrease in luciferase expression.
Using HEK293T cells stably expressing a luciferase reporter that combines the promoter and splicing based cassettes in tandem with the major portion of the native SMN2 cDNA with luciferase, we performed a genome-wide RNAi screen to identify modulators of SMN protein levels. Luciferase is expressed when full-length SMN protein is generated with luminescence signal proportional to SMN protein levels. Our luciferase-based reporter assay was used to screen Ambion Silencer Select Human Druggable Genome siRNA library (10418 genes, 3 unique siRNAs per gene) using lipid-based reverse transfection.
Briefly, 1 pmol of each siRNA was spotted to a well of a 384-well plate (Corning, Corning, NY) and 20 microL of serum-free DMEM containing […] of Lipofectamine RNAiMax (Life Technologies, Carlsbad, CA) was then added to each well. Transfected cells were maintained at 37 degrees C in 5% CO2 for 72 hours, 20 microL of ONE-Glo Reagent (Promega) was added to wells for luciferase quantification. Raw luminescence reads were normalized to Ambion(R) Silencer(R) Negative Control #2 siRNA, then log10 transformed. A robust statistical measure of median absolute deviation (MAD) to standardize siRNA activities from each screen. Common Seed Analysis was used to help prioritize clean hits as opposed to those appearing to arise from seed based off-target effects. Candidate modulators were defined as the genes having a MAD score greater than 1.0 or less than -1.0.
On to CAAGCGAAUUAACUAUCUATT against GJB3, for which the median seed-adjusted z-score is -0.198 (inactive).

In the case of CAACGAUGCUAGAAGAAUUTT against PCOLCE2, the median seed-adjusted z-score was -1.15 (active).

In the case of GGAUGUUCCAAAUCACGGATT against MBTD1, the median seed-adjusted z-score is 0.0649 (inactive).

Consider GAAUAUAACCUGCCGCUUUTT against CD44, for which the median seed-adjusted z-score is 0 (inactive).

Consider CCAUGACAAUCAACGAGGATT against AMY2A, for which the median seed-adjusted z-score is -0.266 (inactive).

With CAGUGCACAGUGAAACCAATT against ADAM11, the median seed-adjusted z-score was 0.102 (inactive).

For GACUUGAGCUAAAUGGUCATT against SIAH1, the median seed-adjusted z-score was 1.5 (active).

As to GGAUUCCCUUCAAGAUAUATT against NUCB2, the median seed-adjusted z-score is 0.45 (inactive).

For GGUUGUUGUAUACUUGCAATT against LIPJ, the median seed-adjusted z-score is 0.295 (inactive).

Take AGAACAUCCUGAUAGACCUTT against PIM2: the median seed-adjusted z-score is 0.00597 (inactive).

Consider CACCAUCUCCGGGAACAGATT against FUT1, for which the median seed-adjusted z-score was 0.000845 (inactive).

In the case of CAACUCCGUGGUUACCAAATT against PQBP1, the median seed-adjusted z-score is -1.12 (active).

UCCUCAAGAGUUCACCUAUTT against FCRL2: the median seed-adjusted z-score is -0.294 (inactive).

Consider GGACUUACCUCAAUCAGAUTT against ZDHHC13, for which the median seed-adjusted z-score was -0.381 (inactive).

Turning to CACUAAGAGAAAAUCUGAATT against GALNT13, the median seed-adjusted z-score was -0.0149 (inactive).

For GCUUGAGUAUAGAUAAAGATT against PAM, the median seed-adjusted z-score is 0 (inactive).

As to CAUUUGCGGUUCGGACAAATT against CACNB2, the median seed-adjusted z-score was 0 (inactive).

Regarding GGAACGCAGUCAGAUUUGATT against CA5B, the median seed-adjusted z-score was 0.317 (inactive).

In the case of CAGUGUAUCUGAACCUAUUTT against EFTUD1, the median seed-adjusted z-score was -1.39 (active).

Turning to GCACCUAUGCAGCUCUUCATT against FBLIM1, the median seed-adjusted z-score is 0.0604 (inactive).

With GAUGAUUUUUGGAGACCUATT against TRPV5, the median seed-adjusted z-score is 0.0879 (inactive).

As to GCAACACCCAGGUAGUUUUTT against EIF4A1, the median seed-adjusted z-score is -1.05 (active).

Regarding GGAGAGCUGUGAAAAGUCATT against CCR8, the median seed-adjusted z-score was -0.206 (inactive).

Take GCAAGGAUCAGUUUCCGGATT against RHOC: the median seed-adjusted z-score is -0.579 (inactive).

GCUACAACGGAAACAAUCATT against MSTN: the median seed-adjusted z-score was -0.639 (inactive).

CUAGUUUAAUAAAGAUUCATT against APOE: the median seed-adjusted z-score is 0.0321 (inactive).

As for CCAUGGCAGUACCAACUAGTT against CREM, the median seed-adjusted z-score is -2.37 (active).

As to ACAGUCUUGUGAUCAGAAATT against UHRF1, the median seed-adjusted z-score is 0.231 (inactive).

Regarding ACGGCUACGUGGUAAAGGATT against RPS6KA1, the median seed-adjusted z-score is 0.194 (inactive).

Consider CACUAUUGCAUGUAUCGAATT against ARHGAP10, for which the median seed-adjusted z-score was -0.458 (inactive).

With GACUCUUCUGACUAACAUATT against DACH1, the median seed-adjusted z-score was 0.562 (inactive).

For the sequence CCAGCAAACUCAACCAACATT against KCNJ6, the median seed-adjusted z-score was -1.6 (active).

In the case of GGGAGGGCAUCAACAAGAATT against RGS19, the median seed-adjusted z-score is 0.295 (inactive).

Turning to ACAAUAAGCUGGACCUCUATT against TLR9, the median seed-adjusted z-score was -0.0834 (inactive).

Regarding GGAGUUUCCCAUCAAACGATT against PADI4, the median seed-adjusted z-score is 0.417 (inactive).

In the case of GAAUCAACAAGAUUGGGAATT against CBS, the median seed-adjusted z-score was -0.0696 (inactive).

Turning to GAAUGAGGCAUAUCAAGCATT against TUBD1, the median seed-adjusted z-score is -0.00491 (inactive).

As for GGCUGUCCGACUCAACAUATT against SIGLEC12, the median seed-adjusted z-score is 0.226 (inactive).

For the sequence ACACCAGGGUUGUCUACAATT against LCAT, the median seed-adjusted z-score is 0.526 (inactive).

Consider GCAUCAGCAUGUCGGUGGATT against ARID3A, for which the median seed-adjusted z-score was -1.11 (active).

In the case of GGUCCUAAGUUUGAAGUCATT against FRMPD2, the median seed-adjusted z-score is -0.329 (inactive).

Regarding CAAGGGUUUUCUUACAAUATT against GNA13, the median seed-adjusted z-score is 0 (inactive).

With CCCAAUGCCUGUUUAUUCATT against POLR2J3, the median seed-adjusted z-score was -5.42 (active).

UGGUGUACACUGUUACUCATT against LOC158381: the median seed-adjusted z-score was 0 (inactive).

As for UGACUGCGGAUAUAACUGATT against LMAN2, the median seed-adjusted z-score was -0.0921 (inactive).

As to GUCCUAUCACCGUAUCUUATT against SF3B4, the median seed-adjusted z-score is -2.56 (active).

Turning to GAGUUCUACUUGUCCAAUUTT against ZDHHC20, the median seed-adjusted z-score was -0.936 (inactive).

In the case of CAACUAAUUUCUAAUCGUUTT against ADAD1, the median seed-adjusted z-score is -0.0795 (inactive).

For the sequence GAGCAAUGCUGACUAUCAATT against CNOT7, the median seed-adjusted z-score was 0.716 (inactive).

As to GCUCUACGCAAGGAGAUCATT against BATF, the median seed-adjusted z-score is -0.0501 (inactive).

As to GCUCGGAUAUGCUCCAGGATT against TMPRSS5, the median seed-adjusted z-score was 1.25 (active).

Regarding GCAGUAAUGUUGAUAUAGATT against VDAC3, the median seed-adjusted z-score was 0.646 (inactive).

Regarding CGGCAAUUGUUGACGUGAATT against TXNDC11, the median seed-adjusted z-score was 0.642 (inactive).

For the sequence GGUCGAAUGAUAAGGUGUATT against PTK2, the median seed-adjusted z-score was -0.0806 (inactive).

With CCUCGGCUCCAGCAAAUCATT against CACNB1, the median seed-adjusted z-score was 0.225 (inactive).

In the case of GAAUAGAGGAUAUCCUUGATT against KYNU, the median seed-adjusted z-score was 0.00735 (inactive).

Turning to CCGCUGCAACAACCAGAAATT against LRP3, the median seed-adjusted z-score is -1.05 (active).

Consider GACGUAACAUCAACAGAUATT against SV2B, for which the median seed-adjusted z-score was -0.43 (inactive).

Regarding GGAUCGAGGAAAUAACAAUTT against DDX42, the median seed-adjusted z-score was -2.13 (active).

For the sequence GCCUACUUCAUUCAUCAUATT against KSR1, the median seed-adjusted z-score was 0.0873 (inactive).

In the case of GGAUAGAUGUUUCUAUCAATT against SUZ12, the median seed-adjusted z-score is -1.65 (active).

With AGAGGCUGCGGUUCAAAGATT against PTP4A3, the median seed-adjusted z-score is 0.354 (inactive).

Consider CGAGCCACCGAGAAGAUAATT against ATAD3A, for which the median seed-adjusted z-score was -0.283 (inactive).

With GCGCAGCUCUGGAAUUUGATT against OXCT2, the median seed-adjusted z-score is -0.449 (inactive).

For GAAGAGAUGUUCAACUGCATT against RAB35, the median seed-adjusted z-score is 0.317 (inactive).

For the sequence CGAUAGUGAGUAUAUCAGUTT against ZMYND8, the median seed-adjusted z-score was -0.065 (inactive).

For the sequence GAGAAGAACUCGUACCUCUTT against ZNF783, the median seed-adjusted z-score was 0.284 (inactive).

As for CUAAUGAGUUUGUCUAAUATT against PKDREJ, the median seed-adjusted z-score was 0.376 (inactive).

For the sequence CCAUCUCCUACAUCGCCGATT against APBA2, the median seed-adjusted z-score was 1.66 (active).
